Test results as given in PubChem BioAssay AID1578 (Sanford-Burnham Center for Chemical Genomics, 2009).
Among all 290,000 compounds or so, about 3,000 (1%) were called active. What follows is part of a selection rich in actives, with near analogues and random picks from the rest. A number with no mark means an inactive call. Cut-off read from the data, not from the text of the source: active = inhibition mostly above about 36% (no sharp cut-off); inactive = mostly below about 34%.

Assay: inhibition of NOD1-driven NF-kB reporter – cell-based, luminescence, uHTS, primary screen (AID 1578);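 note: HEK-293T reporter cells stimulated with the NOD1 agonist gamma-tri-DAP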
Conditions: NOD1-driven NF-kB luciferase reporter cells, at 4 µM, stronger effect = higher value
In the case of COc1ccc(CC(=O)Nc2cccnc2)cc1, the inhibition is reported as -8.6%. With O=C(CCl)Nc1ccc(N=Nc2ccccc2)cc1 the inhibition was 107% (active). Clc1ncccc1-c1nnn(-c2ccccc2Br)n1 showed an inhibition of -23.5%. For COc1ccccc1CNC(=O)CSc1n[nH]c(N)n1, the inhibition was -8.6%. For CCCCCCCC(O)CC(CC1CCCCC1)C(=O)NN (stereo not given), the inhibition was -15%. In the case of O=C(O)CCC(=O)N1N=C(c2ccco2)CC1c1cccs1 (stereo not given), the inhibition is reported as -15.2%. Work on Cc1c(CCC(=O)O)c(=O)oc2c(C)c3occ(-c4ccc(Br)cc4)c3cc12 yielded an inhibition of 27.8%. COc1cc(NC(=O)CC(C)n2ccnc2)cc(OC)c1 (stereo not given) showed an inhibition of -0.2%. For COCCCNC(=O)CNC(=O)c1cn(-c2ccccc2OC)c(=O)c2ccccc12, the inhibition was -30.6%. With O=C(CNc1ccc2ccccc2c1)N/N=C/c1ccc([N+](=O)[O-])o1 the inhibition was -5%. With COc1cccc(N2CCN(C(=O)c3cc4cc(Cl)ccc4[nH]3)CC2)c1 the inhibition was -4.9%. In the case of O=C(Nc1cccc(Cl)c1)C1C2CCC3C(CCC21)C3(Cl)Cl (stereo not given), the inhibition is reported as 73% (active). For CSc1ccc(S(=O)(=O)N2CCC(C(=O)NCCN3CCOCC3)CC2)cc1, the inhibition was -17.3%. Compound CCc1ccc(NC(=O)CCCN2C(=S)NC(C)(C)CC2C)cc1 (stereo not given) has an inhibition of -30.4%. For CCC(=O)Nc1nc2ccccc2n1CCN(CC)CC, the inhibition was -9.6%. For c1ccc(OCc2nc3c4c(ncn3n2)-c2ccccc2CC42CCCC2)cc1, the inhibition was 19.6%. In the case of COC(=O)C(=Cc1ccccc1[N+](=O)[O-])C(=O)OC, the inhibition is reported as 28.4% (active). Cc1cccc(C)c1NC(=S)NCCc1ccc(O)c(O)c1 gave an inhibition of -28.1%. Work on Cc1ccnc(NS(=O)(=O)c2ccc(NC(=O)c3cc(=O)c4ccccc4o3)cc2)n1 yielded an inhibition of -0.9%. For CCCCn1c(O)c(N=NC(=O)c2ccncc2)c2cc(Br)ccc21, the inhibition was 46.8%. In the case of COc1ccc(Cl)cc1NC(=O)CN1C(=O)NC2(CCCC2)C1=O, the inhibition is reported as -8.5%. Work on COc1cc(/C=C/CO)cc(OC)c1OC/C=C(\C)CCC=C(C)C yielded an inhibition of 0.8%. In the case of CCCn1nc([N+](=O)[O-])c(C(C#N)c2nc3ccccc3o2)c(Cl)c1=O (stereo not given), the inhibition is reported as 80.5% (active). COc1ccc(C(=O)/C=C/c2ccc(OC)c(O)c2)c(F)c1 gave an inhibition of 36.2%. Compound CC(=O)c1cccc(NC(=O)Cn2cnc(S(=O)(=O)N3CCOCC3)c2)c1 has an inhibition of -18.3%. With CC(=O)Nc1ccc(C(=O)OCC(=O)Nc2c(F)cccc2F)cc1 the inhibition was -4.7%. With CCCCOc1cccc(C(=O)NC(=S)Nc2cccc(NC(=O)c3ccccc3Cl)c2)c1 the inhibition was -15.9%. For CSc1cccc(NS(=O)(=O)c2ccccc2)c1, the inhibition was -20.4%. With CC(C)(C)C(=O)NC(=S)Nc1sc2c(c1C#N)CCCCC2 the inhibition was -10.7%. O=S(=O)(NCCN1CCOCC1)c1ccc(-c2ccc(S(=O)(=O)NCCN3CCOCC3)cc2)cc1 showed an inhibition of -11.2%. COc1ccc(CCNC(=O)CCn2c(SCC#N)nc3ccccc3c2=O)cc1OC showed an inhibition of 10.3%. Compound O=C(O)CCCC(=O)Nc1ccc(Oc2ncnc3cc(Cl)ccc23)nc1 has an inhibition of -10.7%. With Cc1ccc(CNc2nc(Cl)c(C#N)s2)cc1 the inhibition was 63.4% (active). In the case of COc1ccc(C(C)NC(=S)NCc2ccc(F)cc2)cc1 (stereo not given), the inhibition is reported as 55.1% (active). CC1Sc2ccc(S(=O)(=O)N3CCC(C(=O)Nc4cccc(Cl)c4)CC3)cc2NC1=O (stereo not given) showed an inhibition of 7.5%. For O=C(c1ccc(F)cc1)C(CN1CCOCC1)c1ccccc1 (stereo not given), the inhibition was 67.3% (active). In the case of CSc1ccc(/C=N/Nc2ccc(Cl)c(C(=O)O)c2)cc1, the inhibition is reported as -22.8%. With Cc1cccc(NC(=O)CCCN2C(=O)C(c3ccccc3)Oc3cccnc32)c1C (stereo not given) the inhibition was 42.2% (active). Work on COc1ccc(CCNC(=O)c2ccc3ccccc3n2)cc1OC yielded an inhibition of -14.9%. In the case of CC12CCC(C(=O)O)(c3nc(C#N)c(C#N)nc31)C2(C)C (stereo not given), the inhibition is reported as -25.8%. CCC(=O)N1CCc2cc(S(=O)(=O)Nc3ccccc3C)ccc21 showed an inhibition of 3.4%. Compound O=C(N1CCN(c2ccccn2)CC1)C(Cl)(Cl)Cl has an inhibition of 32.8%. For CCOC(=O)C1=C(CC)Nc2ccccc2N=C1NC(=O)CCN1C(=O)C2CCCCC2C1=O (stereo not given), the inhibition was -14.8%. For COc1ccccc1COC(=O)Nc1c(C)nn(C)c1Cl, the inhibition was 10.8%. Work on COc1ccc(-c2ccc(/C=C3\C(=O)N(c4ccccc4)N=C3c3ccccc3)o2)c([N+](=O)[O-])c1 yielded an inhibition of 10.5%. With Cc1cc2oc(=O)cc(Cn3ncc(Cl)c(Cl)c3=O)c2cc1Cl the inhibition was 56.2% (active). Compound CCOC(=O)C1=C(C)N=C2c3ccccc3C(=O)C2C1c1ccc(C)cc1 (stereo not given) has an inhibition of 44.1%. COc1ccc(OC)c2c1sc(=NC(=O)c1cccc(N3C(=O)CCC3=O)c1)n2C gave an inhibition of -1.9%. With COc1ccc(/C=N/Nc2ncccc2[N+](=O)[O-])c(OC)c1 the inhibition was -42.4%. Compound CCOC(=O)C1(CCCc2ccccc2)CCN(C(=O)c2cnc(C)cn2)CC1 has an inhibition of 2.2%.
